PubChem BioAssay (NCATS)
Records with an inconclusive call do not appear. Active and inactive are the calls of the source. Unless noted, calls come from the whole dose curve.

Columns and labels:
[1] = target: Estrogen receptor (Homo sapiens) (UniProt P03372); experiment: qHTS assay for small molecule antagonists of estrogen receptor alpha signaling (AID 588513; active = well fitted curve in the direction sought with a large enough effect in the signal ratio, with a control signal flat, not every such curve was filed as active; the % refers to the signal ratio; note: % is set by controls: 0 for no effect and ±100 for the full control effect)
Method in brief: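 Antagonist-mode qHTS in ER-alpha-UAS-bla HEK 293 cells: compound titration, 0.5nM estradiol for 18 h, CCF4 fluorescence, Hill-derived IC50.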

[2] = target: Estrogen receptor (Homo sapiens) (UniProt P03372); experiment: qHTS assay for small molecule agonists of estrogen receptor alpha signaling (AID 588514);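 note: 0% = vehicle only and 100% = reference agonist; nearly all actives have a fitted effect of over 70% in size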
Method in brief: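 Fluorescence from CCF4 cleavage reports ER-alpha-driven beta-lactamase expression in HEK 293 cells treated 18 hrs at 37 C. Data normalized to 17-beta-estradiol (20 nM) and DMSO, fitted to Hill equation.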

[3] = target: Androgen receptor (Homo sapiens) (UniProt P10275); experiment: qHTS assay for small molecule agonists of androgen receptor signaling (AID 588515; active = well fitted curve in the direction sought with a large enough effect in the signal ratio, with a control signal flat; the % refers to the signal ratio; note: % is set by controls: 0 for no effect and ±100 for the full control effect); settings: AR-UAS-bla HEK293, beta-lactamase ratio, agonist 16 h; activation: stronger effect = higher value
Method in brief: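 Stimulation of an AR-responsive β-lactamase reporter in GripTite HEK293 cells was measured after 16 h compound exposure at 37 °C, via CCF4 fluorescence after 2 h RT. EC50 from Hill fits, normalized to R1881 at 30 nM.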

[4] = target: Androgen receptor (Homo sapiens) (UniProt P10275); experiment: qHTS assay for small molecule antagonists of androgen receptor signaling (AID 588516; active = well fitted curve in the direction sought with a large enough effect in the signal ratio, with a control signal flat, not every such curve was filed as active; the % refers to the signal ratio; note: % is set by controls: 0 for no effect and ±100 for the full control effect)
Method in brief: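 Compounds tested in titration against 10 nM R1881 in AR-responsive bla reporter HEK 293 cells; CCF4 fluorescence (460/530 nm) after 16 h exposure gave IC50 and efficacy.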

[5] = target: Bile acid receptor (Homo sapiens) (UniProt Q96RI1); experiment: qHTS assay for small molecule antagonists of farnesoid X receptor signaling (AID 588526); note: % is set by controls: 0 for no effect and ±100 for the full control effect
Method in brief: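 Antagonist mode: titrated compounds tested against chenodeoxycholic acid stimulation (normalized to 50 uM CDCA and DMSO) in GeneBLAzer HEK293T cells for 16 h. Beta-lactamase read by CCF4 fluorescence; IC50 from Hill fits.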

[6] = target: Glucocorticoid receptor (Homo sapiens) (UniProt P04150); experiment: qHTS assay for small molecule agonists of glucocorticoid receptor signaling (AID 588532; active = well fitted curve in the direction sought with a large enough effect in the signal ratio, with a control signal flat; the % refers to the signal ratio;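 note: 100% = dexamethasone at 0.1 µM and 0% = DMSO only wells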); settings: HeLa MMTV-bla, beta-lactamase ratio, agonist, 18 h; stronger effect = higher value; percent of dexamethasone control, DMSO zero
Method in brief: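 Cells were plated and rested 3-5 h at 37 C, compounds were added in titration and incubated 18 h, then CCF4 substrate was loaded for 2 h at RT before reading blue/green fluorescence. EC50 came from Hill-equation fitting.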

[7] = qHTS assay for small molecule antagonists of peroxisome proliferator-activated receptor delta signaling (AID 588535; active = well fitted inhibition curve with a large enough effect in the signal ratio, with a control signal flat, not every such curve was filed as active; the % refers to the signal ratio;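 for max response: cells co-treated with a PPAR-delta agonist as stimulator during compound exposure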); settings: HEK293T PPARd-UAS-bla, beta-lactamase FRET ratio, 18 h; 460 nm channel
Method in brief: (§1)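 Beta-lactamase reporter read-out (405 nm excitation, 460/530 nm emission) after CCF4 loading for 2 hrs at RT. HEK293T PPAR-delta-UAS-bla cells, 2% charcoal/dextran FBS, compounds for 18 hrs at 37 C. Hill fit gave IC50 and efficacy.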

[8] = target: Peroxisome proliferator-activated receptor delta (Homo sapiens) (UniProt Q03181); experiment: as above
Method in brief: as §1

[9] = target: Peroxisome proliferator-activated receptor gamma (Homo sapiens) (UniProt P37231); experiment: qHTS assay for small molecule agonists of peroxisome proliferator-activated receptor gamma signaling (AID 588536; active = well fitted curve in the direction sought with a large enough effect in the signal ratio, with a control signal flat, not every such curve was filed as active; the % refers to the signal ratio;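 note: 0% = DMSO basal wells and 100% = rosiglitazone at 2 µM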)
Method in brief: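 This is an agonist-mode beta-lactamase reporter assay in HEK293 PPAR-gamma-UAS-bla cells with 1% charcoal/dextran FBS. Compound titrations ran 16 h at 37 C before CCF4 detection. EC50 and efficacy are Hill fits scaled to 2 uM rosiglitazone (100%) and DMSO basal.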

[10] = target: Peroxisome proliferator-activated receptor gamma (Homo sapiens) (UniProt P37231); experiment: qHTS assay for small molecule antagonists of peroxisome proliferator-activated receptor gamma signaling (AID 588537; active = well fitted inhibition curve with a large enough effect in the signal ratio, with a control signal flat, not every such curve was filed as active; the % refers to the signal ratio;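 note: reporter cells co-stimulated with 50 nM rosiglitazone agonist during compound treatment; % of control where 0% means no effect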)
Method in brief: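 Read-out: CCF4 fluorescence (ex 405, em 460/530 nm) after 2 h at RT. Cells were HEK293 carrying a UAS-bla reporter and treated 16 h at 37 C with compound plus rosiglitazone (50 nM final). Normalized to rosiglitazone and DMSO.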

[11] = target: Vitamin D3 receptor (Homo sapiens) (UniProt P11473); experiment: qHTS assay for small molecule antagonists of vitamin D receptor signaling (AID 588541)
Method in brief: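 VDR-UAS-bla HEK293T cells in 2% charcoal-stripped FBS were stimulated with 1-alpha,25-dihydroxyvitamin D3 (3 nM final) plus compound for 16 h at 37 C. The beta-lactamase CCF4 readout was normalized to 50 nM agonist and DMSO, and Hill fits gave IC50.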

[12] = qHTS assay for small molecule agonists of retinoid X receptor alpha signaling (AID 588544); settings: HEK293T RXRa-UAS-bla, beta-lactamase reporter, 18 h; 530 nm emission;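 for activation: 0% = DMSO basal wells and 100% = reference agonist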
[13] = target: Retinoic acid receptor RXR-alpha (Homo sapiens) (UniProt P19793); experiment: as above
[14] = target: Thyroid hormone receptor beta (Homo sapiens) (UniProt P10828); experiment: qHTS assay for small molecule agonists of thyroid hormone receptor beta signaling (AID 588545)
Method in brief: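 HEK 293 TR-UAS-bla; agonist mode; 18 hrs, 37 C; CCF4, ex 405/em 460 and 530 nm; norm. T3 10 nM = 100%, DMSO = 0%; Hill fit → EC50, efficacy.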

[15] = qHTS assay for small molecule antagonists of retinoid X receptor alpha signaling (AID 588546; active = well fitted inhibition curve with a large enough effect in the signal ratio, with a control signal flat, not every such curve was filed as active; the % refers to the signal ratio); settings: HEK293T RXRa-UAS-bla, beta-lactamase ratio, antagonist mode; measured here: W530 green channel, cytotoxicity proxy
Method in brief: (§2)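 Beta-lactamase reporter inhibition, read as CCF4 fluorescence ratio (ex 405, em 460/530 nm) after 2 h at RT. HEK293T UAS-bla cells, 2500/well, were stimulated with 9-cis-RA at 500 or 100 nM final alongside test compound for 18 h at 37 C.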

[16] = target: Retinoic acid receptor RXR-alpha (Homo sapiens) (UniProt P19793); experiment: as above; settings: HEK293T RXRa-UAS-bla, beta-lactamase ratio, antagonist mode
Method in brief: as §2

[17] = target: Thyroid hormone receptor beta (Homo sapiens) (UniProt P10828); experiment: qHTS assay for small molecule antagonists of thyroid hormone receptor beta signaling (AID 588547; active = well fitted inhibition curve with a large enough effect in the signal ratio, with a control signal flat, not every such curve was filed as active; the % refers to the signal ratio); settings: TR-UAS-bla HEK293, beta-lactamase ratio, antagonist mode, 18 h
Method in brief: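 TR-UAS-bla GripTite HEK293 cells in 2% charcoal/dextran FBS medium; compounds 0.59 nM to 92 uM with T3 at 0.4nM final, 18 h at 37 C. Beta-lactamase read by CCF4 fluorescence (460/530 nm); Hill fits gave IC50 and efficacy.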

[18] = qHTS assay for small molecule activators of the p53 signaling pathway (AID 651743; active = well fitted activation curve with a large enough effect in the signal ratio, not every such curve was filed as active; the % refers to the signal ratio; note: series mostly up to about 92 µM; % of control where 0% means no effect); settings: HCT-116 p53RE-bla, beta-lactamase FRET ratio, 16 h; activation: stronger effect = higher value
Method in brief: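 Reporter: beta-lactamase driven by p53 response elements, stably integrated in HCT-116 cells. Cells seeded at 4,000/well, 5 h preincubation, compound (DMSO) 16 h at 37 C; B/G FRET substrate 2 h RT; fluorescence intensity read.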

[19] = qHTS assay for small molecule activators of the nuclear factor-kappa B (NF-kB) signaling pathway (AID 651749; active = well fitted activation curve with a large enough effect in the signal ratio; the % refers to the signal ratio; note: series mostly up to about 77 µM; % of control where 0% means no effect); settings: NF-kB-bla ME-180 cells, beta-lactamase FRET ratio, 16 h; activation: stronger effect = higher value
Method in brief: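 NF-kB-bla ME-180 cells, 2,000/well; 23 nL compound or DMSO pinned; 16 hr, 37C/5% CO2; beta-lactamase FRET read-out.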

[20] = qHTS assay for environmental chemicals that activate the Aryl hydrocarbon Receptor (AhR) signaling pathway (AID 651777; active = well fitted curve in the direction sought with a large enough effect; an effect the other way counts as inactive or inconclusive; note: % of control where 0% means no effect; nearly all actives have a fitted effect of over 15% in size); settings: 1A2-DRE human hepatoma cells, luciferase, 24 h; activation: stronger effect = higher value
Method in brief: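 Luminescence read-out: One-Glo added for 30 min at RT after 24 hr compound treatment (37 C, 5% CO2) of human hepatoma cells expressing a DRE/CYP1A2 promoter–luciferase reporter; increased signal indicates AhR activation.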

[21] = target: Peroxisome proliferator-activated receptor alpha (Homo sapiens) (UniProt Q07869); experiment: qHTS assay for small molecule agonists of the peroxisome proliferator-activated receptor alpha (PPARalpha) signaling pathway (AID 651778; active = well fitted curve in the direction sought with a large enough effect; an effect the other way counts as inactive or inconclusive; note: % of control where 0% means no effect); settings: PathHunter PPARalpha complementation, chemiluminescence, 6 h; max response: stronger effect = higher value
Method in brief: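 Enzyme-fragment complementation assay in which ligand-bound PPARalpha translocates and forms an active enzyme that generates chemiluminescence. Cells were plated overnight, exposed to compound for 6 hr at 37 C, and then given detection reagent for 60 min at room temperature.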

[22] = qHTS assay for small molecule agonists of the antioxidant response element (ARE) signaling pathway measured by Nrf2-dependant transcriptional activity (AID 720636; active = well fitted curve in the direction sought with a large enough effect in the repeat runs; an effect the other way counts as inactive or inconclusive;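 note: HepG2 cells with an ARE-driven luciferase reporter; % of control where 0% means no effect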)
Method in brief: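 HepG2 ARE-luc reporter line, 1% dialyzed FBS; 6 hr attachment at 37 C, compound pinned in, 16 hr at 37 C/5% CO2; ONE-Glo, 30 min RT, luminescence read.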

[23] = qHTS assay for small molecule agonists of the antioxidant response element (ARE) signaling pathway measured by Nrf2-dependant transcriptional activity - cell viability counter screen (AID 720653; active = well fitted curve in the direction sought with a large enough effect in the repeat runs; an effect the other way counts as inactive or inconclusive; note: % is set by controls: 0 for no effect and ±100 for the full control effect); settings: ARE-bla HepG2 viability, CellTiter-Glo ATP luminescence, 16 h; max response: stronger effect = lower value
Method in brief: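 ARE-bla HepG2 cells treated with compounds for 16 h at 37C; this counter screen measures viability as intracellular ATP by CellTiter-Glo luminescence after 30 min at room temperature.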

[24] = qHTS assay for cell viability of HEK293 cells (AID 743288; active = well fitted curve in the direction sought with a large enough effect; an effect the other way counts as inactive or inconclusive; note: % is set by controls: 0 for no effect and ±100 for the full control effect; nearly all actives have a fitted effect of over 50% in size); settings: ATP luminescence (CellTiter-Glo), 18 h; max response: stronger effect = lower value
Method in brief: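 HEK293, 18 h, 37 C, ATP luminescence. Cells at 2,000/well were allowed at least 5 h to settle before dosing; CellTiter-Glo developed 30 min at RT.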

[25] = qHTS assay for cell viability of the p53RE-bla HCT-116 cell line (AID 743292; active = well fitted curve in the direction sought with a large enough effect; an effect the other way counts as inactive or inconclusive; note: % is set by controls: 0 for no effect and ±100 for the full control effect; nearly all actives have a fitted effect of over 55% in size)
Method in brief: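 Luminescent ATP quantitation (CellTiter-Glo) served as the viability read-out; reagent was added after 16 h compound exposure at 37 C and read after 30 min at room temperature. Cells: p53RE-bla HCT-116, 4,000 per well.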

[26] = target: Nuclear receptor subfamily 1 group I member 2 (Rattus norvegicus) (UniProt Q9R1A7); experiment: qHTS assay for small molecule activators of the rat pregnane X receptor (rPXR) signaling pathway (AID 651751; call rule not given here; note: 0% is about no effect); settings: rPXR reporter cells, luciferase (One-Glo), 24 h
[27] = qHTS assay for small molecule activators of the human pregnane X receptor (PXR) signaling pathway (AID 720659; call rule not given here; note: 0% is about no effect)

Thyroid hormone receptor beta (Homo sapiens), sequence (P10828 whole entry, looked up): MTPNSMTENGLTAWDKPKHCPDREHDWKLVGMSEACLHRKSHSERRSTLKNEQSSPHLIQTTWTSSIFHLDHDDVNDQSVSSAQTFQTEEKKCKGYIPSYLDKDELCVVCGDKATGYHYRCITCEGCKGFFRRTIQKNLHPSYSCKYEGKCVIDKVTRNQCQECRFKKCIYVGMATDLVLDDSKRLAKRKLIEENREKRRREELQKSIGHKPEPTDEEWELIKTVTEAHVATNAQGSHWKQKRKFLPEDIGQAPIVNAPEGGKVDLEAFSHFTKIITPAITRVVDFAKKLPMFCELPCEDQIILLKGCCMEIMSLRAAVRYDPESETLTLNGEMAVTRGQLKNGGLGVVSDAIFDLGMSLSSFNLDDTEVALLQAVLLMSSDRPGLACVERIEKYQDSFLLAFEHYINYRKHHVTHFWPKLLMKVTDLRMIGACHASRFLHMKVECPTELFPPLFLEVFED
Retinoic acid receptor RXR-alpha (Homo sapiens), sequence (P19793 whole entry, looked up): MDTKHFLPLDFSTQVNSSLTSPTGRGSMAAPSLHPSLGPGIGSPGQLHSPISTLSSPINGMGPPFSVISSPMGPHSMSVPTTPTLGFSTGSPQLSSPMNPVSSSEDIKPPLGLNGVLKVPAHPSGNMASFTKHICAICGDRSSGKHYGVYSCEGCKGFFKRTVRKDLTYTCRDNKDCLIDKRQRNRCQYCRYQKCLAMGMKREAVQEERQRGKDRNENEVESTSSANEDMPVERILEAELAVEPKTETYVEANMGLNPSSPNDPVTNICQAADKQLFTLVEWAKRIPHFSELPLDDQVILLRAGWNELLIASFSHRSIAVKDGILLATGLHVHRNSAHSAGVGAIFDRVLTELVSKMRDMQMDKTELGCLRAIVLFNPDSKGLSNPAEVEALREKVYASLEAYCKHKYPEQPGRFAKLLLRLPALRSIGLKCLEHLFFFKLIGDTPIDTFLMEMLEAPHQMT
Peroxisome proliferator-activated receptor gamma (Homo sapiens), sequence (P37231 whole entry, looked up): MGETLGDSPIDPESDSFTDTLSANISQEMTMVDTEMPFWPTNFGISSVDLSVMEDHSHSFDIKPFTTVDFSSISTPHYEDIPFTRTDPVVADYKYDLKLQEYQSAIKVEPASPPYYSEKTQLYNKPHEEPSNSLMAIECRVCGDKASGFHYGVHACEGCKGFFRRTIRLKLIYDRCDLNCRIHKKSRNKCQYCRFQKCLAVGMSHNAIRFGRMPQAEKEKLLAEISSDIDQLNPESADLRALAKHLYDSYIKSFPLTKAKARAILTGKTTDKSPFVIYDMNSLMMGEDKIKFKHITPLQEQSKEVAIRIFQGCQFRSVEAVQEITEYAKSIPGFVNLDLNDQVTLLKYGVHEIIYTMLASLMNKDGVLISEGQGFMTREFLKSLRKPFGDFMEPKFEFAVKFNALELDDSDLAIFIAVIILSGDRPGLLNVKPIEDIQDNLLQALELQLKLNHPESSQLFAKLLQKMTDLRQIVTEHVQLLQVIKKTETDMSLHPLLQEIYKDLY
Androgen receptor (Homo sapiens), sequence (P10275 whole entry, looked up): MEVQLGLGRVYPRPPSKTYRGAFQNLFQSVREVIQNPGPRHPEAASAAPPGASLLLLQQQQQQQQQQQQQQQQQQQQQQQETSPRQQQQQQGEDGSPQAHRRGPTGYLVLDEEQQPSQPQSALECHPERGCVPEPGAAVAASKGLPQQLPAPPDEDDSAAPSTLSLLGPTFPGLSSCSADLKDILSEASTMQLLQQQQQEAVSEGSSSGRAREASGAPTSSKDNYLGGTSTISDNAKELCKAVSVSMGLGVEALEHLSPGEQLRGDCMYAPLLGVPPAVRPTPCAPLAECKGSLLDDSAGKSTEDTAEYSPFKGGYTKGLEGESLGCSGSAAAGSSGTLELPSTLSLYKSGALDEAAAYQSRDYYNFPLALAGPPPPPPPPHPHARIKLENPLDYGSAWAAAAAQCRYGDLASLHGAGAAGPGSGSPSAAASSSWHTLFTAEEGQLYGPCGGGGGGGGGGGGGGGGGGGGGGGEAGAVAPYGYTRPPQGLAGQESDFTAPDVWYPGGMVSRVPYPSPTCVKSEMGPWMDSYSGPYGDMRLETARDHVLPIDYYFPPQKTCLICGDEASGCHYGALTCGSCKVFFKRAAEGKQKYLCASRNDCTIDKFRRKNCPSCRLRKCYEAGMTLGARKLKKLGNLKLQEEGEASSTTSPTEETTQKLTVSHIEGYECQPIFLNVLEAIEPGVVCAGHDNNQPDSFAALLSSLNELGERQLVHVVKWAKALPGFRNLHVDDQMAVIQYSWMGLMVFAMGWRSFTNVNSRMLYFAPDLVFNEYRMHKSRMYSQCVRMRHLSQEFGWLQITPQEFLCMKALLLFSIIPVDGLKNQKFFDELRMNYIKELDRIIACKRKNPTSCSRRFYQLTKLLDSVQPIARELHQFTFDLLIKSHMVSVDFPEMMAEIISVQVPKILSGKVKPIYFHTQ
Estrogen receptor (Homo sapiens), sequence (P03372 whole entry, looked up): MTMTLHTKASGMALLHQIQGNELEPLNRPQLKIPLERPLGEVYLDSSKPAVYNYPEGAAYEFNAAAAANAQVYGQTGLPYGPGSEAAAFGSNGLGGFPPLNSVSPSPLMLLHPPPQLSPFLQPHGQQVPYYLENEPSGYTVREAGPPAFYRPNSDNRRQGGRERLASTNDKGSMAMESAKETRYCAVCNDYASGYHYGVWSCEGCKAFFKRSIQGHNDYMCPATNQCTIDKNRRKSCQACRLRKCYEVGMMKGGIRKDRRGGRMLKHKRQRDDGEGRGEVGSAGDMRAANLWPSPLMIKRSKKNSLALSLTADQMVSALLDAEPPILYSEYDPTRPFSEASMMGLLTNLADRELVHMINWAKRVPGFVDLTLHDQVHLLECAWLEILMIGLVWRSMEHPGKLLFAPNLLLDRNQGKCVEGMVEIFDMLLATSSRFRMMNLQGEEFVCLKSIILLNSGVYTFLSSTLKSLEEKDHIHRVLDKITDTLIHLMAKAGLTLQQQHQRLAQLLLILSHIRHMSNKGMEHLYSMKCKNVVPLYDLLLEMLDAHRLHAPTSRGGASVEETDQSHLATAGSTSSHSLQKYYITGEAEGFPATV
Peroxisome proliferator-activated receptor alpha (Homo sapiens), sequence (Q07869 whole entry, looked up, the tested form may be a part): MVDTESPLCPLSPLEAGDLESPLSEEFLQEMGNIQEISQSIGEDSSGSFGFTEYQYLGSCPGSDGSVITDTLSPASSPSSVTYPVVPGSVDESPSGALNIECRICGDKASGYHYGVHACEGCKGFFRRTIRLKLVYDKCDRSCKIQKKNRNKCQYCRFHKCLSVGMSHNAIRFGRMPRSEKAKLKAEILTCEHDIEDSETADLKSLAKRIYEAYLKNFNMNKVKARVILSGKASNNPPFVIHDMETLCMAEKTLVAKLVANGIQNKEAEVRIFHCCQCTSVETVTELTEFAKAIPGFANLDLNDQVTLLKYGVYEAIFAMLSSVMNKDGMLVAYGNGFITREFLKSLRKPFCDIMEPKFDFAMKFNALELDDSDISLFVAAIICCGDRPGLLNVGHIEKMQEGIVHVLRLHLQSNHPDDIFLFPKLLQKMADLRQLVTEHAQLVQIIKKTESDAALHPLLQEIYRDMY
Glucocorticoid receptor (Homo sapiens), sequence (P04150 whole entry, looked up): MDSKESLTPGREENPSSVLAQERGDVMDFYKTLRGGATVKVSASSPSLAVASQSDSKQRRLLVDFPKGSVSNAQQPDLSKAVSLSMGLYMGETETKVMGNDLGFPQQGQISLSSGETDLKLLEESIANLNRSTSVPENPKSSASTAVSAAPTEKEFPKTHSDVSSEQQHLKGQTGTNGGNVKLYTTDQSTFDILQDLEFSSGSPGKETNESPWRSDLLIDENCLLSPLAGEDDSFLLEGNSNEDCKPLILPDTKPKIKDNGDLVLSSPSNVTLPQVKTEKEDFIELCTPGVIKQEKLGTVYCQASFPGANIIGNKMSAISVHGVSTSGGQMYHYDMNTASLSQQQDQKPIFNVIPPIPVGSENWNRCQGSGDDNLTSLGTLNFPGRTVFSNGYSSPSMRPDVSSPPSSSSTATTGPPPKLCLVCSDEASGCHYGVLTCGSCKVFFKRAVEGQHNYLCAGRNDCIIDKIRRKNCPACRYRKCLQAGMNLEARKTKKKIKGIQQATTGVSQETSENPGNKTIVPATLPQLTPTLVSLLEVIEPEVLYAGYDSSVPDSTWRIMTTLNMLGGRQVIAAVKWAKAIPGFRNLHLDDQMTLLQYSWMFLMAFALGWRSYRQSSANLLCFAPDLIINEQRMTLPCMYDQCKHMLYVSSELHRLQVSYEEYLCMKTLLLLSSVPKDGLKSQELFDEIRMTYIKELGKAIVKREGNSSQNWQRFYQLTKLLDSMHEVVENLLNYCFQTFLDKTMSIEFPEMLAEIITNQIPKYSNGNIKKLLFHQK
Bile acid receptor (Homo sapiens), sequence (Q96RI1 whole entry, looked up): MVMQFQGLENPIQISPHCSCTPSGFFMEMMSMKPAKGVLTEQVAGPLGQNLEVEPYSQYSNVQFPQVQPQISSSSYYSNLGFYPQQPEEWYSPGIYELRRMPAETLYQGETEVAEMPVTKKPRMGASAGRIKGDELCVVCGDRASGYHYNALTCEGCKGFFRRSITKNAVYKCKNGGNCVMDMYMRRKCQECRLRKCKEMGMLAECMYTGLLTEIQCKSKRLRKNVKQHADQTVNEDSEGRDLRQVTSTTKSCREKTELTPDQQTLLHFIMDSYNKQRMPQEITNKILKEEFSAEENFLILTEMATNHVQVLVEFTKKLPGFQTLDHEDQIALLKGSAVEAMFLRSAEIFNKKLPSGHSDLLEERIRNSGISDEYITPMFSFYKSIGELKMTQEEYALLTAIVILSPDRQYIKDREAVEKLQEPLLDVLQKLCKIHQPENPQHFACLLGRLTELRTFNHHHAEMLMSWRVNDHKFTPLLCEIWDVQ

COC(=O)c1c(Cl)nn(C)c1S(=O)(=O)NC(=O)Nc1nc(OC)cc(OC)n1
inactive: Potency [1] | Potency [2] | activation [3] 5.65% | outcome [4] | Potency [5] | activation [6] -2.96% | Potency [8] | outcome [9] | Potency [10] | Potency [11] | Potency [13] | Potency [14] | max response [16] -14.3% | activity change % (negative = inhibition) [17] -5.79% | activation [18] -0.555% | activation [19] -2.65% | activation [20] -1.75% | max response [21] 0.0687% | Potency [22] | max response [23] -2.6% | max response [24] -3.18% | Potency [25] | max response [26] 1.48% | outcome [27]
-3.44%: max response [12]
-24.6%: max response [7]
-1.74%: max response [15]
